Out of some 300,000 compounds screened, about 22,000 (7.3%) were called active. Roughly 2% stayed inconclusive and do not appear here. No stated cut-off is given here; in the data, active means activity score below about -60%; inconclusive means mostly about -28% to -61%; inactive means positive scores. Only a selection was taken, and actives are over-represented in it overall.
assay: Activators via SNCA 5'UTR binding, MLPCN (AID 1814); settings: alpha-synuclein 5'UTR reporter, activators screen; active compounds read low; tested at 7.5 µM

Row | Compound | activity score
1 | O=C(Nc1nc2ccc([N+](=O)[O-])cc2s1)c1ccncc1 | -104% (active)
2 | C=CCNC(=O)c1cc(-c2ccccc2O)on1 | -65.4% (active)
3 | Cc1nc2cc(NC(=O)NCc3ccccc3)ccc2o1 | -102% (active)
4 | COc1cc(NC(=O)c2ccc(-c3csc(C)n3)cc2)c(OC)cc1Cl | -64.4% (active)
5 | O=C(CSCc1ccccc1)N1CCc2ccccc21 | -92.8% (active)
6 | CCOC(=O)c1ccc2c(c1)nc(C)n2CC | -141% (active)
7 | O=C(NCCNc1ccccc1[N+](=O)[O-])c1ccccc1F | -168% (active)
8 | COc1cccc(/C=C/c2ccc3ccccc3n2)c1OC(C)=O | 83.1% (inactive)
9 | C=CCc1c(C)nc2cc(-c3ccccc3)[nH]n2c1=O | -102% (active)
10 | CN1CCN(/N=C/c2ccc(-c3ccc([N+](=O)[O-])cc3)o2)CC1 | -128% (active)
11 | COc1cc(NC(=O)c2cccs2)ccc1NC(=O)c1ccccc1Cl | -62.1% (active)
12 | O=C(Nc1ccc([N+](=O)[O-])cc1)C1CC12CCC2 (configuration not stated) | -78.2% (active)
13 | CC(=O)c1ccc(Oc2cc(C)nc(-n3nc(C)cc3C)n2)cc1 | 80.1% (inactive)
14 | Cc1cccc(OCC(=O)Nc2ccccc2F)c1 | -140% (active)
15 | N#Cc1ccccc1NC(=O)c1ccc2c(c1)OCO2 | -87.9% (active)
16 | O=C(c1ccc(CSc2ccccc2)cc1)N1CCCCCC1 | -99.5% (active)
17 | O=[N+]([O-])c1ccccc1S(=O)(=O)Nc1cccc2cccnc12 | 59.9% (inactive)
18 | CCOc1ccc2nc(N(CCCN(C)C)C(=O)c3ccc(C(=O)c4ccccc4)cc3)sc2c1 | 90.2% (inactive)
19 | COc1ccc(Cn2c(-c3ccc(Cl)cc3)c[n+]3ccccc23)cc1 | -155% (active)
20 | CCc1ccccc1OCC(=O)Nc1ccc2c(c1)OCCO2 | -104% (active)
21 | COc1ccc(C(=O)Nc2ccc(F)cc2F)cc1 | -88.9% (active)
22 | CCCCSc1nc2ccccc2[nH]1 | -86.8% (active)
23 | COc1cc(OC)c(C(=O)Nc2ccc(N(C)C)cc2)cc1OC | -129% (active)
24 | CC(=O)NNC(=O)c1csc(Cc2c(Cl)sc3ccc(Cl)cc23)n1 | 67.1% (inactive)

Row | Compound | activity score
25 | O=S(=O)(c1ccc(F)cc1)n1ccc(-c2cnc(-c3ccccc3)s2)n1 | -138% (active)
26 | Cc1ccnc2nc(C(=O)Nc3nnc(-c4ccccc4)o3)nn12 | -72% (active)
27 | CCn1nccc1C(=O)Nc1ccc(Cl)c(Cl)c1 | -89.2% (active)
28 | CCc1c(C)nc2cc(-c3cccs3)[nH]n2c1=O | -81% (active)
29 | O=C(Nc1cccc(-c2nc3ncccc3o2)c1)c1ccco1 | -72.9% (active)
30 | COc1ccc(-c2nc(-c3ccccc3)no2)c(OC)c1 | 68.9% (inactive)
31 | O=C1N=C(N2CCOCC2)S/C1=C\C=C/c1ccccc1 | -170% (active)
32 | O=C(O)c1ccccc1CSc1nc2ccccc2s1 | -62.9% (active)
33 | COCn1c(COc2ccccc2)nc2ccccc21 | -65.8% (active)
34 | CCN(CC)C(=O)c1sc2nc(-c3ccccc3)ccc2c1N | -178% (active)
35 | Cc1cccc(-n2ncc(Cl)c(Cl)c2=O)c1 | -220% (active)
36 | CC(=NCc1ccco1)c1c(C(F)(F)F)[nH]n(-c2nc3ccccc3s2)c1=O | -117% (active)
37 | Cc1ccc(S(=O)(=O)NC(=O)Nc2nc(-c3ccc(F)c(F)c3)cs2)cc1 | -61.5% (active)
38 | COc1ccc(C(=O)c2c3ccc([N+](=O)[O-])cc3[n+]([O-])n2CCCN)cc1 | 63.1% (inactive)
39 | N#CC(=C1SC=CS1)c1nc(-c2ccccc2)cs1 | -305% (active)
40 | O=C(Nc1ccc([N+](=O)[O-])cc1)OCCc1ccccn1 | -144% (active)
41 | O=C(Cn1c(=S)nc2ccccn21)N1CCc2ccccc2C1 | -96.2% (active)
42 | O=C(Nc1ncc([N+](=O)[O-])s1)C1COc2ccccc2O1 (configuration not stated) | -93.3% (active)
43 | Cn1ccc(NC(=O)Nc2ccc(Cl)cc2)n1 | -80.2% (active)
44 | Cc1c(C(=O)N2CCCc3ccccc32)sc2nc(-c3ccccc3)cn12 | -83.5% (active)
45 | Cc1cc(Cl)ccc1OCc1nc(-c2ccncc2)no1 | -162% (active)
46 | Cc1ccc(-c2nc(C#N)c(NCCCn3ccnc3)o2)cc1 | -87% (active)
47 | Clc1ccc(Nc2nc(-c3cccs3)cs2)nc1 | -244% (active)
48 | Oc1ccc2ccccc2c1N=Nc1nccs1 | 87.4% (inactive)

Row | Compound | activity score
49 | Cc1ccc(N=C2NC(=O)c3cccc([N+](=O)[O-])c32)cc1 | -141% (active)
50 | S=C(c1ccc(-c2ccccc2)o1)N1CCCCC1 | -113% (active)
51 | Cc1ccc(C(=O)Nc2ccc(C)c(S(=O)(=O)N(C)C)c2)s1 | -185% (active)
52 | COc1cccc(C(=O)NNC(=O)c2cccc(F)c2)c1 | -79.5% (active)
53 | O=C(Nc1ccc(Cl)c(Cl)c1)N1CC=C(c2ccccc2)CC1 | -65.8% (active)
54 | Nc1scc(-c2ccncc2)c1Cl | -79.4% (active)
55 | O=C(Cc1c(F)cccc1Cl)Nc1ncc([N+](=O)[O-])s1 | -133% (active)
56 | Cc1ccc(C(=O)Nc2ccc3c(c2)OCO3)cc1S(=O)(=O)N1CCCCC1 | -66.6% (active)
57 | O=c1c(-c2cccc(Cl)c2)c[nH]n1-c1ccccc1 | -74.9% (active)
58 | CCCCCCCCn1c2c(c(=N)c3c1CCC3)CCCC2 | 101% (inactive)
59 | Cc1ccc(Nc2nc(N)nc(CSc3nnc(C)s3)n2)cc1 | -63.8% (active)
60 | CCOC(=O)c1[nH]c2c(c1C)C(=O)CC(c1ccc(N(C)C)cc1)C2 (configuration not stated) | -105% (active)
61 | COc1ccc(-c2cn(-c3ccc(OC)cc3)c(=S)[nH]2)cc1 | -129% (active)
62 | CCc1nonc1NC(=O)c1oc2ccc(Cl)cc2c1C | -90.7% (active)
63 | COc1ccccc1C1=Nc2cccc3cccc(c23)N1 | -62.4% (active)
64 | C=CCn1c(SCC(N)=O)nnc1-c1cc2c(s1)CCC(CC)C2 (configuration not stated) | -137% (active)
65 | Cc1ccc2nc(Nc3ccccc3)cc(C)c2c1 | -82.2% (active)
66 | COC(=O)/C(=C1\Oc2ccc(C(C)(C)C)cc2S1)C(F)(F)F | -189% (active)
67 | Cc1cc(-c2n[nH]c(=S)n2/N=C/C(Br)=C/c2ccccc2)n[nH]1 | -235% (active)
68 | Cc1ccc(Cc2nc(-c3cccc(C)c3)no2)cc1 | -173% (active)
69 | Nc1[nH][nH]c(=O)c1N=Nc1ccc2c(c1)OCO2 | -112% (active)
70 | O=C(Nc1ccc2c(c1)OCCO2)c1ccoc1 | -84.8% (active)
71 | COC(=O)c1c(NC(=O)c2cccs2)sc2c1CCCC2 | -128% (active)
72 | COc1ccccc1N1CCN(/N=C\C(Br)=C\c2ccccc2)CC1 | -74.9% (active)

Row | Compound | activity score
73 | CCc1ccc(NC2Nc3cc(C)nn3S2)cc1 (configuration not stated) | -79.3% (active)
74 | COc1ccc(CNc2ccc3c(c2)CCC3)cc1OC | -177% (active)
75 | Cc1cc(C(=O)N/N=C/c2ccccc2[N+](=O)[O-])c(C)o1 | -112% (active)
76 | COc1ccc(-c2csc3nc(-c4ccccc4F)oc(=O)c23)cc1OC | -63.1% (active)
77 | O=c1oc2ccccc2cc1-c1cn(-c2ccccc2)c(=S)[nH]1 | 119% (inactive)
78 | Cc1nc2ccccc2nc(=O)c1NNc1ccc([N+](=O)[O-])cc1 | -109% (active)
79 | CC(C)CNC(=S)NC(=O)c1ccc(Cl)cc1 | -111% (active)
80 | O=c1c2ccccc2ncn1/N=C/c1ccccc1 | -192% (active)
81 | COc1cccc(/C=N/NC(=O)c2[nH]nc3c2CCc2ccccc2-3)c1O | 76.4% (inactive)
82 | O=C(COc1ccc(Cl)cc1)Nc1ccccc1CO | -81.1% (active)
83 | CC[C@]1(O)CC2CN(CCc3c([nH]c4ccccc34)[C@@](C(=O)OC)(c3cc4c(cc3OC)N(C=O)[C@H]3[C@@](O)(C(=O)OC)[C@H](OC(C)=O)[C@]5(CC)C=CCN6CC[C@]43[C@@H]65)C2)C1 (some centres not stated) | 102% (inactive)
84 | Cn1c(=O)n(C)c2cc(C(=O)Nc3ccc4c(c3)OCO4)ccc21 | -191% (active)
85 | COC(=O)c1ccc(Sc2ccc(F)cc2)c(N)c1 | -107% (active)
86 | C/C(=C\C(=O)c1cccnc1)Nc1ccc(C)c(C)c1 | -88.7% (active)
87 | O=C(O)c1cccc(N=NN2CCCCCC2)c1 | -74.8% (active)
88 | CCC(=O)NC(=Nc1nc2ccccc2s1)NC(=O)CC | -101% (active)
89 | CC(=O)N(C)c1ccc(NC(=O)Nc2cccc3ccccc23)cc1 | -70.7% (active)
90 | CC[C@]1(O)C[C@@H]2CN(CCc3c([nH]c4ccccc34)[C@@](C(=O)OC)(c3cc4c(cc3OC)N(C)[C@H]3[C@@](O)(C(=O)OC)[C@H](OC(C)=O)[C@]5(CC)C=CCN6CC[C@]43[C@@H]65)C2)C1 | 77.2% (inactive)
91 | Cc1nn(-c2ccc([N+](=O)[O-])cc2)c(N)c1-c1ccccc1 | -143% (active)
92 | COc1ccc(C)c(Cn2c(-c3nonc3N)nc3ccccc32)c1 | 76.2% (inactive)
93 | CN(c1ccc(O)cc1)c1nc(-c2cccnc2)cs1 | -137% (active)
94 | O=C(CN1CCCCCC1)Nc1ccc(Br)cc1Br | -101% (active)
95 | Cc1ccc(Cl)c(OCC(=O)N2CCc3ccccc3C2)c1 | -117% (active)
96 | CCS(=O)(=O)c1cc([N+](=O)[O-])c(Sc2ccccc2N)s1 | -91.3% (active)

Row | Compound | activity score
97 | Cn1c(Nc2cccc(Cl)c2)nc2ccccc21 | -63.6% (active)
98 | COc1cccc(/C=N/Nc2ccc(Cl)nn2)c1 | -168% (active)
99 | CN(C)CCNC(=O)c1[nH]nc2c1CCc1ccccc1-2 | -73.6% (active)
100 | O=C(CSc1cccc[n+]1[O-])c1ccc(-c2ccccc2)cc1 | -146% (active)
101 | CC(C)n1c(O)c(N=Nc2ccccn2)c2ccccc21 | -76.9% (active)
102 | Cc1ccc(-c2noc(C3CCCN(C(=O)c4cccc(Cl)c4)C3)n2)o1 (configuration not stated) | -109% (active)
103 | O=C(CNC(=O)c1ccccc1F)c1ccc(Br)cc1 | -97.5% (active)
104 | C=CCn1c(C)cc(C2=NNC(=NCC)SC2)c1C | 105% (inactive)
105 | Fc1ccccc1OCCSc1nc2ccccc2o1 | -139% (active)
106 | COc1ccc(Nc2oc(-c3ccccc3Cl)nc2C#N)cc1 | -108% (active)
107 | Cc1cccc(C(=O)NC(=S)N(C)C2CCCCC2)c1 | -74.3% (active)
108 | Cc1ncc(CC(=O)n2cc(C(=O)c3cc(Cl)ccc3O)cn2)s1 | -71% (active)
109 | COC(=O)c1ccc2c(C(C)(C)O)c(C(C)(C)O)[nH]c2c1 | -87.7% (active)
110 | CCCC(=O)N1c2ccc(-c3csc(N)n3)cc2CC1C (configuration not stated) | -192% (active)
111 | O=C(N/N=C/c1ccc([N+](=O)[O-])cc1)c1c[nH]c2ccccc12 | -66.7% (active)
112 | CCOC(=O)c1cc2cc(C)ccc2[nH]1 | -132% (active)
113 | Cc1cccc(CSc2ccc(-c3cccs3)nn2)c1 | -110% (active)
114 | c1ccc2c(C[n+]3csc4ccccc43)cccc2c1 | -83.3% (active)
115 | C/C(=N\NC(=O)c1ccc2ccccc2c1)c1cccnc1 | -68.8% (active)
116 | COc1ccc(-c2cn3ccc(C)cc3n2)cc1 | 92.2% (inactive)
117 | CCN(CC)c1ccc(C(=O)OCC(=O)c2ccco2)cc1 | -179% (active)

Reference: PubChem BioAssay AID1814 (Broad Institute, 2009)
